# Results filed as inconclusive are left out. The source made the active and inactive calls. How the source made its calls: active means hit-call score of the fitted dose curve at least 0.9, where 1 is the maximum; inconclusive means response in the unintended direction; inactive means score below 0.9.
# Columns and labels:
# [1] = target: human Opioid Receptor Delta 1 (Opiate D1), OPRD1 (gene 4985) (UniProt P41143); assay: NVS_GPCR_hOpiate_D1: NovaScreen (NVS) G Protein-Coupled Receptor Assay for human Opioid Receptor Delta 1 (Opiate D1) (AID 2283280)
# How it was run: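 Membrane preparations from CHO cells bearing the human receptor were incubated 1 h with test chemical, and bound radioligand was counted after filtration. Actives from 25 uM duplicate screening were retested in concentration-response.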
# [2] = target: human Neurokinin, NK2 Receptor, TACR2 (gene 6865) (UniProt P21452); assay: NVS_GPCR_hNK2: NovaScreen (NVS) G Protein-Coupled Receptor Assay for human Neurokinin, NK2 Receptor (AID 2283278);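 further: actives reduce bound radioligand signal relative to DMSO baseline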
# How it was run: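 Filter-based scintillation counting measured radioligand bound to receptor extracted from CHO cells, 4 hours after compound addition. Chemicals screened first at 25 uM in duplicate, with actives retested in concentration series relative to DMSO.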
# [3] = target: rat Adrenergic, Alpha 1A Receptor (Adra1A), Adra1a (gene 29412) (UniProt P43140); assay: NVS_GPCR_rAdra1A: NovaScreen (NVS) G Protein-Coupled Receptor Assay for rat Adrenergic, Alpha 1A Receptor (Adra1A) (AID 2283296)
# How it was run: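 Filter radiodetection after 1 h competitive binding on CEC-pretreated rat cortical membranes. Duplicate single-point screening at 25 uM; active chemicals retested across concentration series.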
# [4] = target: human Neurotensin Receptor (NTS), NTSR1 (gene 4923) (UniProt P30989); assay: NVS_GPCR_hNTS: NovaScreen (NVS) G Protein-Coupled Receptor Assay for human Neurotensin Receptor (NTS) (AID 2283279)
# How it was run: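 Compounds competed with a radiolabelled ligand for binding to CHO-derived human neurotensin receptor; bound signal counted after filtration, 1 h. Screened first at a single concentration of 25 uM in duplicate, then concentration series to 50 uM maximum for actives.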
# [5] = target: human Thromboxane A2 Receptor (TXA2), TBXA2R (gene 6915) (UniProt P21731); assay: NVS_GPCR_hTXA2: NovaScreen (NVS) G Protein-Coupled Receptor Assay for human Thromboxane A2 Receptor (TXA2) (AID 2283282);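 further: actives reduce bound radioligand signal relative to DMSO baseline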
# How it was run: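 Screening ran at 25 uM in duplicate, with concentration series for confirmed actives. Each test measures radioligand binding to human platelet protein after 1 h, cell-free, using filter-based scintillation detection of signal loss relative to DMSO.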
# [6] = target: human Vasopressin 1A Receptor (V1A), AVPR1A (gene 552) (UniProt P37288); assay: NVS_GPCR_hV1A: NovaScreen (NVS) G Protein-Coupled Receptor Assay for human Vasopressin 1A Receptor (V1A) (AID 2283284)
# How it was run: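 Single-concentration duplicate screen at 25 uM, with concentration-response follow-up (top 50 uM) for actives. The assay measured displacement of a radioligand from human platelet-derived receptor after 1.5 h, detected by filtration and scintillation counting.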
# [7] = target: mouse Cholecystokinin, CCK1 Receptor (CCKA), Cckar (gene 12425) (UniProt O08786); assay: NVS_GPCR_mCCKAPeripheral: NovaScreen (NVS) G Protein-Coupled Receptor Assay for mouse Cholecystokinin, CCK1 Receptor (CCKA) (AID 2283285)
# How it was run: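 Chemicals were first screened in duplicate at 25 uM, with those meeting threshold (e.g., 30% inhibition) retested in singleton concentration series to 50 uM maximum. Binding of radioligand to mouse pancreatic membranes was read after 2 h by filtration and scintillation counting.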
# [8] = target: human Opioid Receptor Mu (Opiate Mu), OPRM1 (gene 4988) (UniProt P35372); assay: NVS_GPCR_hOpiate_mu: NovaScreen (NVS) G Protein-Coupled Receptor Assay for human Opioid Receptor Mu (Opiate Mu) (AID 2283290);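 further: hits lower bound tracer signal versus DMSO meaning displacement of the ligand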
# How it was run: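 CHO-derived receptor protein, cell-free; radioligand displacement, filtration + scintillation counting, read at 2.5 h. DMSO = negative control/baseline. Primary: 25 uM single conc, duplicate; secondary: concentration series.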
# [9] = target: mouse Cholecystokinin, CCK2 Receptor (CCKB), Cckbr (gene 12426) (UniProt P56481); assay: NVS_GPCR_mCKKBCentral: NovaScreen (NVS) G Protein-Coupled Receptor Assay for mouse Cholecystokinin, CCK2 Receptor (CCKB) (AID 2283293)
# How it was run: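 Mouse forebrain membrane preparation incubated 2 h with chemical and radioligand; bound radioactivity counted after filtration. Single-concentration duplicate screen at 25 uM, then concentration series to 50 uM max for hits, DMSO as baseline.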
# [10] = target: guinea pig Serotonin, 5-Hydroxytryptamine Receptor 4 (5HT4), HTR4 (gene 100135548) (UniProt O70528); assay: NVS_GPCR_g5HT4: NovaScreen (NVS) G Protein-Coupled Receptor Assay for guinea pig Serotonin, 5-Hydroxytryptamine Receptor 4 (5HT4) (AID 2283294)
# How it was run: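 Compounds first screened in duplicate at 25 uM, actives followed up in concentration series. Binding measured as displacement of specific radioligand from guinea pig striatal membranes, 1 h, filter-based scintillation read-out versus DMSO baseline.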
# [11] = test system: rat Adrenergic, Alpha 1B Receptor (Adra1B), gene 24173; assay: NVS_GPCR_rAdra1B: NovaScreen (NVS) G Protein-Coupled Receptor Assay for rat Adrenergic, Alpha 1B Receptor (Adra1B) (AID 2283297)
# How it was run: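 Filter-binding radioligand competition on membranes from rat liver, read after 1 h by scintillation counting. Single-concentration duplicate screen at 25 uM, followed by concentration-response on actives, normalised to DMSO.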
# [12] = target: rat Adrenergic Receptor, Beta (Adrb), Non-selective Binding, Adrb1 (gene 24925) (UniProt P18090); assay: NVS_GPCR_rAdrb_NonSelective: NovaScreen (NVS) G Protein-Coupled Receptor Assay for rat Adrenergic Receptor, Beta (Adrb), Non-selective Binding (AID 2283298)
# How it was run: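 Rat cortical membranes incubated 1 h with beta-adrenergic radioligand and test chemical; bound ligand measured by filtration and scintillation counting. Screen at 25 uM duplicate, then concentration series with 50 uM maximum; loss of signal versus DMSO.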
# [13] = target: rat Adrenergic Receptor, Alpha 2 (Adra2), Non-selective Binding, Adra2a (gene 25083) (UniProt P22909); assay: NVS_GPCR_rAdra2_NonSelective: NovaScreen (NVS) G Protein-Coupled Receptor Assay for rat Adrenergic Receptor, Alpha 2 (Adra2), Non-selective Binding (AID 2283299)
# How it was run: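 Filter-based scintillation counting of radioligand binding to rat cortical membrane receptors, measured 1.25 hours post-dosing; loss of signal versus DMSO indicates displacement. Initial single-concentration duplicate at 25 uM, then concentration series.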
# [14] = test system: rabbit Platelet Activating Factor Receptor (PAF), gene 100354046; assay: NVS_GPCR_rabPAF: NovaScreen (NVS) G Protein-Coupled Receptor Assay for rabbit Platelet Activating Factor Receptor (PAF) (AID 2283287)
# How it was run: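 Rabbit platelet membrane preparation; radioligand displacement read by filter-based scintillation counting 1 h after dosing, loss of signal versus DMSO. Primary screen in duplicate at 25 uM, actives followed up in concentration series.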
# [15] = target: rat Adrenergic, Alpha 1, Non-selective Receptor (Adra1), Adra1a (gene 29412) (UniProt P43140); assay: NVS_GPCR_rAdra1_NonSelective: NovaScreen (NVS) G Protein-Coupled Receptor Assay for rat Adrenergic, Alpha 1, Non-selective Receptor (Adra1) (AID 2283289)
# How it was run: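 Chemicals first screened in duplicate at 25 uM, then actives tested in concentration series up to 50 uM. Binding measured as displacement of radioligand from rat forebrain membrane receptors, 1 h, filtration with scintillation readout; DMSO baseline.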
# [16] = target: rat Serotonin, 5-Hydroxytryptamine Receptor 1 (5HT1), Non-Selective Binding, Htr1a (gene 24473) (UniProt P19327); assay: NVS_GPCR_r5HT1_NonSelective: NovaScreen (NVS) G Protein-Coupled Receptor Assay for rat Serotonin, 5-Hydroxytryptamine Receptor 1 (5HT1), Non-Selective Binding (AID 2283286)
# How it was run: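 Binding of a radioligand to rat cortex membranes is read by filtration and scintillation counting after 1 h. Compounds were screened at 25 uM in duplicate. Actives were then titrated to a top of 50 uM. DMSO is the baseline.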
# [17] = target: rat Serotonin, 5-Hydroxytryptamine Receptor (5HT), Non-Selective Binding, Htr1a (gene 24473) (UniProt P19327); assay: NVS_GPCR_r5HT_NonSelective: NovaScreen (NVS) G Protein-Coupled Receptor Assay for rat Serotonin, 5-Hydroxytryptamine Receptor (5HT), Non-Selective Binding (AID 2283295)
# How it was run: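 Rat cortex membrane preparation incubated 1 h with radioligand and test chemical; bound radioactivity counted after filtration. Screening began in duplicate at 25 uM with concentration-series follow-up; fitting relative to DMSO.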
# Chain of human Neurokinin, NK2 Receptor, TACR2 (gene 6865) (P21452 whole entry, looked up): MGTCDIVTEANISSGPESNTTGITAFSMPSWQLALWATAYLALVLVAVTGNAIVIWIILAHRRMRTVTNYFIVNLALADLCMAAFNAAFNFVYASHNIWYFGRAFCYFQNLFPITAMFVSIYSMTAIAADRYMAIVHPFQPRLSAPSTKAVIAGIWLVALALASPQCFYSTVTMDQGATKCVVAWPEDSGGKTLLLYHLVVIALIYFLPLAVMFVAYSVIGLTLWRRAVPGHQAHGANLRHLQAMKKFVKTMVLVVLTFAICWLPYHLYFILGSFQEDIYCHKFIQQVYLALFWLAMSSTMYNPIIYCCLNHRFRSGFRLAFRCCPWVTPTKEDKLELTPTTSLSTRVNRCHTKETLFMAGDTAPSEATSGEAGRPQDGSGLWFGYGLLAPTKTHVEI
# Chain of guinea pig Serotonin, 5-Hydroxytryptamine Receptor 4 (5HT4), HTR4 (gene 100135548) (O70528 whole entry, looked up): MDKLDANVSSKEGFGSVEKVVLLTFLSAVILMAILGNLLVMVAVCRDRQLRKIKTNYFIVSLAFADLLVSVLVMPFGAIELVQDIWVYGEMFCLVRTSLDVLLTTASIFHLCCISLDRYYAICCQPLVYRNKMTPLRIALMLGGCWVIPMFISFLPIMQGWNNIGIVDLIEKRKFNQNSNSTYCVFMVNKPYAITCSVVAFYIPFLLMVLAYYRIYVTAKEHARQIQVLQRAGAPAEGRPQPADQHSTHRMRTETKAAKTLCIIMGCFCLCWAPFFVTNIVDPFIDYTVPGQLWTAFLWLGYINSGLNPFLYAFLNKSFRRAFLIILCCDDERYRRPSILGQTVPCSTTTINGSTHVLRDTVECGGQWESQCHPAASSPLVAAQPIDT
# Chain of rat Adrenergic Receptor, Alpha 2 (Adra2), Non-selective Binding, Adra2a (gene 25083) (P22909 whole entry, looked up): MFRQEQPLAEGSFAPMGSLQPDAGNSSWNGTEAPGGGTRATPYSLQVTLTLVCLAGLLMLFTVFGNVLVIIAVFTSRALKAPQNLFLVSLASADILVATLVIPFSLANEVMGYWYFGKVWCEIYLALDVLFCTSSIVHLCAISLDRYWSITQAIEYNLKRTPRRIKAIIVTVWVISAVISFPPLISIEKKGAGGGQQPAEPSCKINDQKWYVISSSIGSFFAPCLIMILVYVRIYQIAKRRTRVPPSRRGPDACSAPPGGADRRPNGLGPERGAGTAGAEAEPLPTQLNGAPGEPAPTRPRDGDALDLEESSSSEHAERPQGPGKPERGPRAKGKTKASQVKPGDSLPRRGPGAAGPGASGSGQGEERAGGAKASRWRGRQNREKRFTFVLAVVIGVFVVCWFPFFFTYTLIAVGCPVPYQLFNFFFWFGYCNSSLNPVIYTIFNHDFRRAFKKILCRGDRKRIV
# Chain of human Opioid Receptor Mu (Opiate Mu), OPRM1 (gene 4988) (P35372 whole entry, looked up): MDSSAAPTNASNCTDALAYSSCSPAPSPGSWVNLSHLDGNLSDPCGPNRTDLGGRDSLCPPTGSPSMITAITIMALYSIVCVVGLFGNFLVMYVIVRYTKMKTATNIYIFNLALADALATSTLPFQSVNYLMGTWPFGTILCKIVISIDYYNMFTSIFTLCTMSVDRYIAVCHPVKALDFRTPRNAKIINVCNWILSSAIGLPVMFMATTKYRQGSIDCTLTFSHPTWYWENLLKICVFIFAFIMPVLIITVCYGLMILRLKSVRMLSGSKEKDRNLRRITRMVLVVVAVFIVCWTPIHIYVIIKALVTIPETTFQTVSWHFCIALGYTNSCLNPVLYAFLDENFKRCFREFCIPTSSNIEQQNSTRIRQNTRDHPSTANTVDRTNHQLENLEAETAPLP
# Chain of human Neurotensin Receptor (NTS), NTSR1 (gene 4923) (P30989 whole entry, looked up): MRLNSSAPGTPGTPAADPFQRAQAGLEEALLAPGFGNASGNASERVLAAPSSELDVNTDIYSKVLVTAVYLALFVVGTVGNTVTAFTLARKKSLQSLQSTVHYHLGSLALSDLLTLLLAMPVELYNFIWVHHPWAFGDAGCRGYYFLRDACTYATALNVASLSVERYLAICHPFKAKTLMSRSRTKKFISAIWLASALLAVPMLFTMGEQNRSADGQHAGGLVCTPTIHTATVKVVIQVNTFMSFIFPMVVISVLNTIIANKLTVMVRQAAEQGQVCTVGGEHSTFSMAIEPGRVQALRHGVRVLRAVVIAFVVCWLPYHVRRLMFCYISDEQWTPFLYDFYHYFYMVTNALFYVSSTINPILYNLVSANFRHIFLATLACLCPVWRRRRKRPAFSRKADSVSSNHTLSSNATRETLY
# Chain of human Thromboxane A2 Receptor (TXA2), TBXA2R (gene 6915) (P21731 whole entry, looked up): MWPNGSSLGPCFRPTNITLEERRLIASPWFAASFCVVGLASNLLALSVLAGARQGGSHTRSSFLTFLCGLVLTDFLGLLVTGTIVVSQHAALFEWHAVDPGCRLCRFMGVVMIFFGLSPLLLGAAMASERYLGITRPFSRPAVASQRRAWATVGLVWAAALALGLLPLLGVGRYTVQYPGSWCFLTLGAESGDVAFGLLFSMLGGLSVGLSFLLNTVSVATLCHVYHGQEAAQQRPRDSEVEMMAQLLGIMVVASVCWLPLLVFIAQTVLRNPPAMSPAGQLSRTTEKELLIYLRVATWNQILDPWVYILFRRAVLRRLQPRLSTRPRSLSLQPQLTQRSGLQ
# Chain of human Opioid Receptor Delta 1 (Opiate D1), OPRD1 (gene 4985) (P41143 whole entry, looked up): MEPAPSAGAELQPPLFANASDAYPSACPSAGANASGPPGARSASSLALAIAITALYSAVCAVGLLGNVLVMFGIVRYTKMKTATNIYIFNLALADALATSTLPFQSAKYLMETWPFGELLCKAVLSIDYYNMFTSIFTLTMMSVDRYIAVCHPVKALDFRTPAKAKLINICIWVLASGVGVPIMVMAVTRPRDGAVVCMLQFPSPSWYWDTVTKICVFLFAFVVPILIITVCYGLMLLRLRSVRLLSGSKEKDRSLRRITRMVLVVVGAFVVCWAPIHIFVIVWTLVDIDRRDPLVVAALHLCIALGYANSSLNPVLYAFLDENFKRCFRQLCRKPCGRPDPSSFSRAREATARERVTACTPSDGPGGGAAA
# Chain of mouse Cholecystokinin, CCK2 Receptor (CCKB), Cckbr (gene 12426) (P56481 whole entry, looked up): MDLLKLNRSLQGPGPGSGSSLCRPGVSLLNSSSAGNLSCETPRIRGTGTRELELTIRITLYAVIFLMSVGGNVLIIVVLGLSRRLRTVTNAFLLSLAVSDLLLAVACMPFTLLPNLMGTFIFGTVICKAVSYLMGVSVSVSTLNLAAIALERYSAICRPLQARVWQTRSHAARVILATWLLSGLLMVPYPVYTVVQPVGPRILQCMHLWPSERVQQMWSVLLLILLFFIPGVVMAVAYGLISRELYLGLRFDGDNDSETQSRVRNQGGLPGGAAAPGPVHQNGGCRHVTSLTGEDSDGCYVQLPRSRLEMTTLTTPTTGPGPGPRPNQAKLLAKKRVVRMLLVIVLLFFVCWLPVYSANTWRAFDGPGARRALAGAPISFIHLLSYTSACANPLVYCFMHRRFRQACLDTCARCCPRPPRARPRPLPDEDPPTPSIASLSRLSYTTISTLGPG
# Chain of rat Adrenergic Receptor, Beta (Adrb), Non-selective Binding, Adrb1 (gene 24925) (P18090 whole entry, looked up): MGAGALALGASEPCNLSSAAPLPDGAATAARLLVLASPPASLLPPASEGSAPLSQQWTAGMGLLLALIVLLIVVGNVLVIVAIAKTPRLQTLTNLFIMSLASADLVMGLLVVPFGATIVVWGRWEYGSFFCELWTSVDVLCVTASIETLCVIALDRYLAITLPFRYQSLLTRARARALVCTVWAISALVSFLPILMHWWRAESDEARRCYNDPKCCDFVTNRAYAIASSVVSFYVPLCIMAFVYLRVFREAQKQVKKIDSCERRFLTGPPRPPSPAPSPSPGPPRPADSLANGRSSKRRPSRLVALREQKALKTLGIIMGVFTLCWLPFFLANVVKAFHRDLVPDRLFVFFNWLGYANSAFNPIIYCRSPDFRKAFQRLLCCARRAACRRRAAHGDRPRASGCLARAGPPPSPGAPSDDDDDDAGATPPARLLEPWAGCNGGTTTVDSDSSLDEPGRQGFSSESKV
# Chain of mouse Cholecystokinin, CCK1 Receptor (CCKA), Cckar (gene 12425) (O08786 whole entry, looked up): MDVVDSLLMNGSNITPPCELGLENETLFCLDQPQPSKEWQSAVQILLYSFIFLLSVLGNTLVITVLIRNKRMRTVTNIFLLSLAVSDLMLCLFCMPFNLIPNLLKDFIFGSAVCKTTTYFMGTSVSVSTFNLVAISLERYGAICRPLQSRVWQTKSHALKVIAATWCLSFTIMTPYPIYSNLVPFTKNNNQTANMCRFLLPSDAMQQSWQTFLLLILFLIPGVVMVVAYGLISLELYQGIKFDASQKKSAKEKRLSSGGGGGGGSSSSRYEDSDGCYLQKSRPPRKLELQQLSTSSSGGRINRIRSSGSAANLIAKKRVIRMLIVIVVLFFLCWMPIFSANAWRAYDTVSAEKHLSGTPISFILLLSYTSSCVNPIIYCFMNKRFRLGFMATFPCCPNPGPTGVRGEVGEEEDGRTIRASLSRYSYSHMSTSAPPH
# Chain of rat Serotonin, 5-Hydroxytryptamine Receptor (5HT), Non-Selective Binding, Htr1a (gene 24473) (P19327 whole entry, looked up): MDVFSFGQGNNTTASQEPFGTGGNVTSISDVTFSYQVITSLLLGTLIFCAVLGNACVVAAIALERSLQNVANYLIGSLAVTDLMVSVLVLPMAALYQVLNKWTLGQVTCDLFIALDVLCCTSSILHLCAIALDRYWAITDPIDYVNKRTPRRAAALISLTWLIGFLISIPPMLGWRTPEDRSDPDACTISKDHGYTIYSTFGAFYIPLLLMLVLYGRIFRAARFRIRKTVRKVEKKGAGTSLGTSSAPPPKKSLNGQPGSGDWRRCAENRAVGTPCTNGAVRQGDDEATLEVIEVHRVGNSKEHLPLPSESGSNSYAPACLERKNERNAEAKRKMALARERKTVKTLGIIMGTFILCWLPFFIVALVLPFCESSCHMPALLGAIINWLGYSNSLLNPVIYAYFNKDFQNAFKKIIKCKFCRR
compound,measurement,setting,value
O=C(O)c1cc(Oc2ccc(C(F)(F)F)cc2Cl)ccc1[N+](=O)[O-],outcome,[1],inactive
CC1(C(=O)Nc2ccc(O)c(Cl)c2Cl)CCCCC1,AC50,[2],3.04 µM (active)
CSC1=N[C@@](C)(c2ccccc2)C(=O)N1Nc1ccccc1,outcome,[3],inactive
CC[C@H](C)[C@H]1O[C@]2(C=C[C@@H]1C)C[C@@H]1C[C@@H](C/C=C(\C)[C@@H](O[C@H]3C[C@H](OC)[C@@H](O[C@H]4C[C@H](OC)[C@@H](NC)[C@H](C)O4)[C@H](C)O3)[C@@H](C)/C=C/C=C3\CO[C@@H]4[C@H](O)C(C)=C[C@@H](C(=O)O1)[C@]34O)O2,AC50,[2],8.41 µM (active)
same,AC50,[4],0.00229 µM (active)
same,AC50,[1],15.5 µM (active)
same,AC50,[5],14.5 µM (active)
same,outcome,[6],inactive
same,AC50,[7],10.4 µM (active)
same,AC50,[8],15 µM (active)
same,AC50,[9],15.4 µM (active)
same,AC50,[10],21.4 µM (active)
same,AC50,[11],33.1 µM (active)
same,outcome,[12],inactive
same,AC50,[13],11.5 µM (active)
CCCCOC(=O)[C@@H](C)Oc1ccc(Oc2ccc(C#N)cc2F)cc1,outcome,[4],inactive
same,outcome,[14],inactive
Nc1nc(N)nc(NC2CC2)n1,outcome,[15],inactive
CNC(=O)ON=C(C)SC,outcome,[14],inactive
CN(C)C(=O)Nc1cccc(C(F)(F)F)c1,outcome,[16],inactive
FC(F)C(F)(F)OCC(Cn1cncn1)c1ccc(Cl)cc1Cl (stereo unspecified),outcome,[5],inactive
same,AC50,[8],9.52 µM (active)
same,AC50,[9],10.3 µM (active)
same,outcome,[12],inactive
CCOC(=O)COc1cc(-c2nn(C)c(OC(F)F)c2Cl)c(F)cc1Cl,outcome,[17],inactive
CCc1cccc(C)c1N(C(=O)CCl)C(C)COC (stereo unspecified),AC50,[8],5.26 µM (active)
CCOP(=S)(Oc1cnc(C(C)(C)C)nc1)OC(C)C (stereo unspecified),AC50,[14],11.5 µM (active)
same,outcome,[13],inactive
CC1=NNC(=O)N(/N=C/c2cccnc2)C1,outcome,[4],inactive
CCCOCC(=Nc1ccc(Cl)cc1C(F)(F)F)n1ccnc1,outcome,[2],inactive
same,AC50,[8],7.33 µM (active)
same,outcome,[10],inactive
CC(C)[C@H](C(=O)O[C@H](C#N)c1cccc(Oc2ccccc2)c1)c1ccc(Cl)cc1,AC50,[2],4.82 µM (active)
same,outcome,[10],inactive
same,outcome,[13],inactive
CSc1nc(NC(C)C)nc(NC(C)C)n1,outcome,[10],inactive

# — PubChem BioAssay (EPA / NIEHS)
